Bioassay records deposited in PubChem by National Center for Advancing Translational Sciences (NCATS).
Only some compounds are listed: those with a hit (about 13% of all), similar ones and a draw of the others.
HCV inhibitor = inhibitors of hepatitis C virus infection; Huh7.5.1 HCVcc-Cre infection, luciferase reporter, 44 h; Potency, µM (series often up to 41.8 µM), hits mostly inhibitors; 340,000 compounds, 3.4% hits; active = well fitted inhibition curve with a large enough effect; inconclusive = small, poorly fitted or top-dose-only effect, or another doubt; inactive = no such curve, though single readings can be large or run the other way
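Antiviral activity was scored by luciferase reporter output from cells infected with HCVcc-Cre (~0.5 moi) in presence of compound, 44 h infection period, cells seeded 1,000/well 4 h prior.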
Cycloheximide cs = affects cycloheximide protein synthesis inhibition readout, counter-screen; cell reporter, cycloheximide protein synthesis inhibition counterscreen; max response, %; 300,000 compounds, 12% hits; AID 2314; in the data active = max response mostly above about 13%, no sharp cut-off; inactive = mostly below about 14%; also: read at 38.3 µM for the half of the compounds with a filed dose
Lassa entry inh = blocks Lassa virus binding to or entry into cells | Lassa virus pseudotype entry inhibition, cell reporter | Potency, µM (highest dose often 37.9 µM), actives largely listed as inhibitors | 300,000 compounds, 1.2% hits | AID 540256; calls by dose curve; tested in HEK293 cells; also: nearly all actives have a fitted effect of over 50% in size
FMDV antiviral = blocks foot and mouth disease virus. 410,000 compounds, 1.2% hits. FMDV antiviral cell-based qHTS. AID 1159524. Potency, µM (top dose mostly 57.9 µM), actives largely listed as inhibitors; calls by dose curve; tested in HEK293T cells; also: read-out not given here; nearly all actives have a fitted effect of over 45% in size
Shiga inhibitor = inhibitors of Shiga toxin in Vero cells; Vero cells, Shiga toxin protein synthesis inhibition reporter; inhibition, % at 38.7 µM; 290,000 compounds, 9.2% hits; AID 2315; in the data active = inhibition mostly above about 28%, no sharp cut-off; inactive = mostly below about 43%
MARV entry inh = inhibitors of Marburg virus binding or cell entry; Potency, µM (series often up to 37.8 µM), most hits filed as inhibitors; 300,000 compounds, 1.8% hits; Marburg virus pseudotyped entry inhibition, cell reporter; calls by dose curve; tested in HEK293 cells
A number is an active result; i = inactive; ? = inconclusive; nt = not tested or not shown; + = active, no number; [ ] = remark or other dose.

SMILES	HCV inhibitor	Cycloheximide cs	Lassa entry inh	FMDV antiviral	Shiga inhibitor	MARV entry inh
C[C@@H]1CC[C@H]2C(=O)N3[C@@H](CC[C@@H](C)[C@@H]3c3ccc(Br)cc3)C(=O)N2[C@H]1c1ccc(Br)cc1	i[8.37 µM]	i	i	?	i	i
O=C(Nc1ccccc1Cl)c1cc(C2CCCCN2S(=O)(=O)c2ccccc2)on1 (stereo not given)	nt	nt	nt	i	nt	nt
COCCn1c(-c2cc(OC)c(OC)c(OC)c2)nc2oc3cc(OC)ccc3c(=O)c2c1=O	i	i	nt	i	i	nt
COc1ccc(OC)c(-c2csc(NC(=O)Cc3ccc(F)cc3)n2)c1	?	i	?	i	i	?
CCOC(=O)c1cc(CC)sc1NC(=O)c1cc(OCC)c(OCC)c(OCC)c1	2.82µM	i	i	i	i	i
COc1ccc(Cl)cc1C(=O)NCCN1CCOCC1	i	i	nt	i	i	nt
O=C(Nc1cc(C(=O)Nc2ccc(S(=O)(=O)O)cc2S(=O)(=O)O)cc(C(=O)Nc2ccc(S(=O)(=O)O)cc2S(=O)(=O)O)c1)Nc1cc(C(=O)Nc2ccc(S(=O)(=O)O)cc2S(=O)(=O)O)cc(C(=O)Nc2ccc(S(=O)(=O)O)cc2S(=O)(=O)O)c1	nt	nt	nt	i	nt	13µM
Cc1[nH]cnc1CSCc1ccc(F)cc1	i	49.2	?	i	31.3	?
O=C(NNC(=O)c1csc(-c2ccccc2)n1)c1ccccc1	nt	nt	nt	i	nt	nt
CCOc1ccc2nc(NC(=O)c3ccccc3)sc2c1	nt	nt	i	?	nt	nt
Cc1onc(-c2ccccc2)c1NC(=O)OC(C)c1cccnc1 (stereo not given)	nt	nt	nt	i	nt	nt
COc1ccccc1-c1nc(-c2cccc(C)c2)no1	?	46	?	i	122	?
CC(C)NC(=O)c1ccc(N2CCOCC2)nc1	i	i	i	i	i	i
CC(C)c1ccc(N(C(=O)c2csnn2)C(C(=O)NC(C)(C)C)c2ccncc2)cc1 (stereo not given)	i	35	i	nt	i	i
COc1ccc(OC(=O)c2cn(C)nc2C(F)(F)F)cc1	i	i	i	i	i	?
CCOc1ccc(C(=O)Nc2cnn(Cc3ccc(Cl)c(Cl)c3)c2)cc1	13µM	i	?	?	i	?
O=C(COC(=O)C1=COCCO1)Nc1ncc(Cl)cc1Cl	i	nt	i	i	nt	?
CC(C)Cc1ccc(/C=C/C(=O)N2CCCCC2)cc1	i	43	?	i	67	?
Cc1cccc(OCCCC(=O)Nc2nccs2)c1	?	i	i	?	i	i
O=C(N/N=C1\CCc2ccccc21)c1ccncc1	i	46	i	i	56	i
Cc1ccc(Nc2nc(-c3ccccc3)c(CC(=O)O)s2)cc1	i	47.5	i	i	82.3	i
Cc1cnc(C(=O)OCC(=O)Nc2cccc(S(=O)(=O)N3CCOCC3)c2)cn1	i	nt	i	i	nt	i
COc1ccc(-c2cc(C(=O)N3CCOCC3)no2)cc1OC	i	29	i	i	129	i
CCCCCN(C(=O)CCC(=O)OCc1ccc(Cl)cc1Cl)c1c(N)n(CCCC)c(=O)[nH]c1=O	?	nt	?	i	nt	2.5µM
Cn1nc(C(=O)NCc2ccc(Cl)cc2)c2c1-c1ccccc1S(=O)(=O)C2	i	i	i	i	i	nt
SMILES	HCV inhibitor	Cycloheximide cs	Lassa entry inh	FMDV antiviral	Shiga inhibitor	MARV entry inh
O=C(Cc1ccc(OCc2ccccc2)cc1)NCc1ccc2c(c1)OCO2	nt	nt	nt	i	nt	nt
CC(C)(C)NC(=O)C(c1ccc(O)cc1)N(C(=O)CCC(=O)Nc1nccs1)c1cccc(F)c1 (stereo not given)	i	i	i	i	i	2.3µM
Cc1ccc(C)c(S(=O)(=O)N2CCN(C(=O)CSc3ccccc3)CC2)c1	nt	i	i	i	i	i
COc1ccc(NC(=O)COC(=O)COc2cccc3c2OC(C)(C)C3)cc1	i	nt	i	i	nt	i
Cc1ccc2c(c1)cc(C(=O)NCc1ccccc1)n2C	i	i	?	i	i	0.631µM
CCCOc1ccc(CNC(=O)c2ccc3nc(N4CCOCC4)sc3c2)cc1	i	i	nt	i	i	nt
O=C1CCCc2nc3c(cc21)C(O)Oc1c-3ccc2ccccc12 (stereo not given)	i	48.8	i	i	65.0	i
CCCCC(=O)N/C(N)=N/c1nc2ccccc2o1	?	43	?	i	36	?
Cc1ccc(OCCCC(=O)Nc2nccs2)cc1	i	23	i	i	42	i
COc1ccc(NC(=O)c2ccccc2Sc2ccc(NC(C)=O)nc2)cc1	i	i	i	i	i	i
Cc1cccc(C(=O)Oc2ccccc2/C=N/NC(=O)c2ccc(NC(=O)C(C)(C)C)cc2)c1	i	i	i	i	i	?
CC(C)(C)NC(=O)C(c1ccco1)N(C(=O)Cn1nnc(-c2ccc(F)cc2)n1)c1cccc(F)c1 (stereo not given)	?	i	i	i	i	i
O=C(NCCO)c1cccc(Cl)c1	i	i	i	i	i	i
COc1cccc(C(=O)Nc2ccc3c(c2)C(=O)NC3=O)c1	i	i	nt	i	i	nt
O=C(NCCc1ccccc1)c1cccnc1	i	37	?	i	63	i
